Results reported in PubChem BioAssay AID1259343 (VanderVen Lab, College of Veterinary Medicine, Cornell …, 2017).
The whole screen tested about 6,200 compounds, of which about 2,900 (47%) were called active. Cut-off read from the data, not from the text of the source: active = inhibition above about 50%; inactive = the rest. So high a share suggests a set chosen from earlier hits. Some of the results follow.

Test: Mycobacterium tuberculosis growth inhibition, primary screen (AID 1259343)
Details: inhibition: at 10 µM, stronger effect = higher value; outcome: 10 uM

Row | SMILES | inhibition
1 | O=C(Nc1ccc(OCC(F)(F)F)cc1)c1cnccn1 | 25.9% (inactive)
2 | CCc1cc2c(=O)n(NC(=O)c3cccc(C)n3)cnc2s1 | 99.6% (active)
3 | Cc1c(Br)c(C(F)(F)F)nn1CC(=O)Nc1ccc(Oc2cc([N+](=O)[O-])cc([N+](=O)[O-])c2)cc1 | 61.4% (active)
4 | O=C1N(c2ccc3c(c2)OCO3)C(c2cccc(F)c2)C1(F)F (stereo not given) | 27% (inactive)
5 | Cc1c(Cc2ccccc2)c(=O)oc2cc(OCC(N)=O)ccc12 | 62.1% (active)
6 | CCc1c(C)nc(-n2nc(C)cc2NC(=O)c2cccc(OC)c2)[nH]c1=O | 102% (active)
7 | OC(CN1CCCC1)Cn1c2ccc(Cl)cc2c2cc(Cl)ccc21 (stereo not given) | -9.02% (inactive)
8 | Nc1c2ccccc2nc2ccccc12 (tested in a mixture with another compound) | 90.3% (active)
9 | COc1c(F)c(F)c(C(=O)C2C(=O)C=C(c3c(F)c(F)c(OC)c(F)c3F)OC2=O)c(F)c1F (stereo not given) | 36.4% (inactive)
10 | COc1cccc(-c2cc(C(=O)O)nc3cc(C(C)(C)C)nn23)c1 | 100% (active)
11 | Cc1cccc(OC(C)C(=O)Nc2nc(C(C)C)cs2)c1 (stereo not given) | 29.5% (inactive)
12 | CCCCSc1nnc2c(n1)OC(C)(CC)Nc1ccccc1-2 (stereo not given) | -11.3% (inactive)
13 | CC(=NNc1nc2ccccc2s1)c1cc2ccccc2o1 | 3.87% (inactive)
14 | Clc1ccccc1CSc1nnc(-c2ccc3c(c2)OCO3)o1 | 1.82% (inactive)
15 | C=C(C)CSc1nnc2c(n1)[nH]c1ccccc12 | 61.6% (active)
16 | COc1ccc(NC(=O)c2ccc3c(c2)CCCC3)cn1 | 97.6% (active)
17 | Cc1csc(CCNC(=O)C2CC2c2ccc(Cl)cc2)n1 (stereo not given) | 79.1% (active)
18 | Nc1ncc(Br)cc1S(=O)(=O)N1CCCCC1 | 77.9% (active)
19 | Fc1ccc(-c2noc3nc(NC4CC4)ccc23)cc1 | 92.9% (active)
20 | Nc1nc2ccc(Oc3ccc4nc(N)sc4c3)cc2s1 | 21% (inactive)
21 | Oc1ccc(Oc2ncc(Cl)cc2Cl)cc1 | 38.9% (inactive)
22 | O=S(=O)(c1cccs1)n1nnc2ccccc21 | 52.1% (active)

Row | SMILES | inhibition
23 | CC1Cc2ccccc2N1C(=O)C1CCN(c2ccc(C#N)cn2)CC1 (stereo not given) | -4.71% (inactive)
24 | CCOc1ccc(-c2nc(CN3N=NC4C(=O)N(c5ccc(C)c(Cl)c5)C(=O)C43)c(C)o2)cc1 (stereo not given) | 20.2% (inactive)
25 | CN1CCc2c(sc(NC(=O)c3ccc(F)cc3)c2-c2nc3ccccc3s2)C1 | 31.8% (inactive)
26 | CC1(CCc2ccccc2)CCN(c2cn[nH]c(=O)c2Cl)C1 (stereo not given) | 71.2% (active)
27 | N#Cc1cccc(C(=O)NCc2cccc(-c3ncc(-c4ccc(F)cc4)[nH]3)c2)c1 | 81.2% (active)
28 | c1ccc(OCc2noc(CN3CCN(c4ccccn4)CC3)n2)cc1 | 43% (inactive)
29 | Cc1ccc(Sc2ccc(NC(=O)C3=COCCO3)cc2)cc1C | 33.3% (inactive)
30 | COc1cc(/C=C/c2ncc(C(=O)O)s2)cc(Cl)c1OC | 80.2% (active)
31 | O=C1c2ccccc2C(=O)c2c1ccc(O)c2O | 101% (active)
32 | Fc1ccccc1CNCC1(c2ccnc(-c3ccc(Cl)cc3)c2)CC1 | 44% (inactive)
33 | O=S(=O)(c1ccc(F)cc1)N1CCN(c2ccnc3cc(Cl)ccc23)CC1 | 3.02% (inactive)
34 | Cc1cc(NC(=O)C23CC4CC(CC(C4)C2)C3)n(-c2nc(C)c(C)c(=O)[nH]2)n1 | 14.6% (inactive)
35 | Cc1ccc(-c2nc(COc3ccc(C)cn3)co2)cc1 | 58.5% (active)
36 | Nc1ccc(Oc2ccc(Br)cc2)cc1 | 39.8% (inactive)
37 | C/C=C/C(=O)Nc1cc(C)nn1-c1nc(C)cc(=O)[nH]1 | 101% (active)
38 | COc1ccc(F)c(CN2CCCC(CO)(Cc3cccc(Cl)c3)C2)c1 (stereo not given) | 31% (inactive)
39 | c1ccc(-c2nc(SC(c3ccccc3)c3ccccc3)n[nH]2)cc1 | 22.5% (inactive)
40 | COc1ccnc(CS(=O)c2nc3ccc(OC(F)F)cc3[nH]2)c1OC (stereo not given) | 100% (active)
41 | C/C(=C/C(=O)C(C#N)c1nc2cc(Cl)ccc2s1)C1CC1 (stereo not given) | 63.6% (active)
42 | O=C(NCc1ccc(Cl)cc1)c1c(O)nc2ccccn2c1=O | 25.1% (inactive)
43 | CC(C)Cn1c(-c2ccco2)nc2c(c(=O)c3ccccc3n2C)c1=O | -27.4% (inactive)
44 | CCc1ccc(-c2ccc(=O)n(Cc3ccccc3C)n2)cc1 | 14.8% (inactive)

Row | SMILES | inhibition
45 | O=C1C(=Cc2cccs2)CCCC1=Cc1cccs1 | 91.6% (active)
46 | N#CC1(C(=O)Nc2nc(-c3cccc(C(F)(F)F)c3)cs2)CCCC1 | 55.5% (active)
47 | CCCCc1nnc(NC(=O)C2Cc3ccccc3S2)s1 (stereo not given) | 54.4% (active)
48 | O=[N+]([O-])c1cc(S(=O)(=O)C(F)(F)F)ccc1N1CCN(c2ccccc2F)CC1 | 24.3% (inactive)
49 | COC(=O)c1cc2cc(Br)ccc2oc1=O | -45.4% (inactive)
50 | CCCCCCOc1ccc(C=C2SC(=O)NC2=O)cc1 | 84.7% (active)
51 | O=S(=O)(Nc1ccc(OC(F)F)c(Cl)c1)c1ccc(F)c(Cl)c1 | -3.78% (inactive)
52 | CCCC(C)NC(=O)CSc1nnc(Nc2ccc(CC)cc2)s1 (stereo not given) | 84.9% (active)
53 | Clc1ccc(Cn2ncc3c(Nc4ccc(Cl)cc4)ncnc32)cc1 | 9.84% (inactive)
54 | Cc1ncc(CN2CCCC(C(=O)Nc3cccc(-c4ccc(F)cc4)c3)C2)s1 (stereo not given) | 61.6% (active)
55 | c1csc(CCNc2ncnc3sc4c(c23)CCC4)c1 | -1.33% (inactive)
56 | Cc1ccc(NC(=O)CN2CCc3ccccc32)cc1F | 54.7% (active)
57 | COC(=O)c1sccc1S(=O)(=O)Nc1cc(C)ccc1OC | 54.2% (active)
58 | Cc1cc(=O)[nH]c(-n2nc(C3CC3)cc2NC(=O)C(C)(C)Oc2ccc(Cl)cc2)n1 | 98.2% (active)
59 | Nc1ncc(N=Nc2cccc(C(F)(F)F)c2)s1 | 2.91% (inactive)
60 | Nc1cnn(Cc2ccc(Br)cc2)c1 | 94.8% (active)
61 | Oc1ccc2ccccc2c1C=NNC1=NCCC1 | 27.5% (inactive)
62 | COc1ccc2cc(C(=O)C3CCCN(C(=O)CCC(=O)c4ccc(F)cc4)C3)ccc2c1 (stereo not given) | 87.2% (active)
63 | CCc1nnc(NS(=O)(=O)c2ccccc2Cl)s1 | 80.2% (active)
64 | CCc1ccc(CNC(=O)Nc2ccc(C#N)cc2)s1 | 56.1% (active)
65 | O[C@@H]1CNCC[C@H]1CNCc1cccc(Oc2cccc(C(F)(F)F)c2)c1 | 9.4% (inactive)
